About 79,000 compounds went through this panel and 15% of them were active in at least one assay; those are over-represented in the sample as a whole. The source made the active and inactive calls. Cut-off read from the data, not from the text of the source: active = growth inhibition above about 70%; inactive = the rest.
Assays:
[1] = NCI Yeast Anticancer Drug Screen. Data for the rad50 strain (AID 155);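 note: 0% = growth of vehicle-only cultures of the same strain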; conditions: S. cerevisiae rad50 strain growth inhibition, stronger effect = higher value
Method in brief: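 Growth of the mutant yeast was measured after compound exposure and referenced to vehicle-treated cultures.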

[2] = NCI Yeast Anticancer Drug Screen. Data for the mec2-1 strain (AID 157); conditions: S. cerevisiae mec2-1 strain, stronger effect = higher value
Method in brief: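 Mutant yeast (mec2-1) grown with compound; growth inhibition relative to vehicle control reported.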

[3] = NCI Yeast Anticancer Drug Screen. Data for the sgs1 mgt1 strain (AID 161);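 note: 0% = growth of cultures given vehicle only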; conditions: S. cerevisiae sgs1 mgt1 strain, stronger effect = higher value
Method in brief: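 Yeast cells carrying a defined DNA-repair defect were exposed to test compounds. Growth inhibition was measured relative to vehicle-treated controls.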

[4] = NCI Yeast Anticancer Drug Screen. Data for the cln2 rad14 strain (AID 165);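 note: 0% = growth equal to vehicle treated cultures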; conditions: S. cerevisiae cln2 rad14 strain, stronger effect = higher value
Method in brief: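 Readout is yeast growth inhibition versus vehicle-treated controls, using a strain with cln2 and rad14 alterations exposed to compound.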

[5] = NCI Yeast Anticancer Drug Screen. Data for the bub3 strain (AID 167); conditions: S. cerevisiae bub3 mutant strain, stronger effect = higher value
Method in brief: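 Whole-cell yeast assay. The mutant strain was incubated with compounds, and growth inhibition was determined by comparison with vehicle-treated cells.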

[6] = NCI Yeast Anticancer Drug Screen. Data for the mlh1 rad18 strain (AID 175); conditions: S. cerevisiae mlh1 rad18 strain growth inhibition, stronger effect = higher value
Method in brief: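 Genetically defined yeast (DNA repair-deficient) exposed to compounds; growth inhibition determined relative to vehicle.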

[7] = at 5.0 µM (retest, dose inferred, filed as 0.5)
[8] = at 50.0 µM (retest, dose inferred, filed as 5.0)

Measured: growth inhibition

CCCCCC(CCCCC)C(=O)O
active: [1]; at 50.0 µM 78.6% | [2]; at 50.0 µM 70.2% | [3]; at 50.0 µM 72% | [4]; at 50.0 µM 78% | [6]; at 50.0 µM 79.5%
inactive: [1]; [7] 0% | [1]; [8] 63% | [2]; [7] -7% | [2]; [8] 52% | [3]; [7] -20% | [3]; [8] 48% | [4]; [7] -11% | [4]; [8] 50% | [5]; [7] -5% | [5]; [8] 29% | [5]; at 50.0 µM 66.2% | [6]; [7] -1% | [6]; [8] 60%

Cc1cc2cc3c(c(C(=O)O)c2o1)C(=O)c1ccc2ccccc2c1C3
active: [1]; [8] 99% | [1]; at 50.0 µM 98.2% | [2]; [8] 99% | [2]; at 50.0 µM 99.5% | [3]; [8] 99% | [3]; at 50.0 µM 99.5% | [4]; [8] 99% | [4]; at 50.0 µM 99.2% | [5]; [8] 99% | [5]; at 50.0 µM 99.6% | [6]; [8] 99% | [6]; at 50.0 µM 99.4%
inactive: [1]; [7] 15% | [2]; [7] 24% | [3]; [7] 19% | [4]; [7] 14% | [5]; [7] 14% | [6]; [7] 20%

C/C(=N\NC(=S)N(C)C1CCCCC1)c1ccc2ccccc2n1
active: [1]; [8] 88% | [1]; at 50.0 µM 83.2% | [2]; [8] 97% | [2]; at 50.0 µM 80.2% | [3]; [8] 93% | [3]; at 50.0 µM 81.8% | [4]; [8] 88% | [4]; at 50.0 µM 84% | [5]; [8] 96% | [5]; at 50.0 µM 76.9% | [6]; [8] 97% | [6]; at 50.0 µM 89.2%
inactive: [1]; [7] 18% | [2]; [7] 28% | [3]; [7] 28% | [4]; [7] 33% | [5]; [7] 33% | [6]; [7] 19%

CSC(SC)=C(C#N)C(=O)Nc1ccc(C)cc1
inactive: [1]; [7] 25% | [1]; [8] 47% | [1]; at 50.0 µM 40.5% | [2]; [7] 10% | [2]; [8] 53% | [3]; [7] 37% | [3]; [8] 55% | [4]; [7] 36% | [4]; [8] 37% | [4]; at 50.0 µM 29.3% | [5]; [7] 50% | [5]; [8] 53% | [6]; [7] 8% | [6]; [8] 8%
active: [2]; at 50.0 µM 77.3% | [3]; at 50.0 µM 73.4% | [5]; at 50.0 µM 89.7% | [6]; at 50.0 µM 83.8%

CCN(CC)CCOc1ccc(-c2nc3cc(Cl)ccc3s2)cc1
active: [1]; [8] 88% | [1]; at 50.0 µM 75% | [2]; [8] 86% | [3]; [8] 91% | [3]; at 50.0 µM 91% | [4]; [8] 84% | [5]; [8] 90% | [5]; at 50.0 µM 85.7% | [6]; [8] 82% | [6]; at 50.0 µM 83.3%
inactive: [1]; [7] 29% | [2]; [7] 54% | [2]; at 50.0 µM 35.8% | [3]; [7] 23% | [4]; [7] 31% | [4]; at 50.0 µM 48% | [5]; [7] 61% | [6]; [7] 39%

CC1CC(C)C(C)C(CO)C1 (stereo not given)
inactive: [1]; [7] 8% | [1]; [8] -3% | [1]; at 50.0 µM -22.4% | [2]; [7] 4% | [2]; [8] -3% | [2]; at 50.0 µM -3.2% | [3]; [7] -8% | [3]; [8] -1% | [3]; at 50.0 µM -22.6% | [4]; [7] -1% | [4]; [8] -3% | [4]; at 50.0 µM 40% | [5]; [7] 0% | [5]; [8] 4% | [5]; at 50.0 µM -0.05% | [6]; [7] 6% | [6]; [8] -5% | [6]; at 50.0 µM -12.2%

COc1ccc2c(c1)CC[C@@H]1[C@@H]2CC[C@]2(C)/C(=N/OCCN3CCCCC3)CC[C@@H]12
active: [1]; [8] 97% | [1]; at 50.0 µM 76.3% | [2]; [8] 98% | [2]; at 50.0 µM 71.2% | [3]; [8] 97% | [3]; at 50.0 µM 86.8% | [4]; [8] 96% | [4]; at 50.0 µM 78.7% | [5]; [8] 98% | [5]; at 50.0 µM 79.8% | [6]; [7] 80% | [6]; [8] 98% | [6]; at 50.0 µM 83%
inactive: [1]; [7] 60% | [2]; [7] 56% | [3]; [7] 33% | [4]; [7] 20% | [5]; [7] 33%

CC(=O)c1cc(-c2ccccc2)nc2ccccc12
active: [1]; at 50.0 µM 89.2% | [2]; [8] 84% | [2]; at 50.0 µM 94.1% | [3]; [8] 80% | [3]; at 50.0 µM 98.2% | [4]; at 50.0 µM 74.5% | [5]; [8] 87% | [5]; at 50.0 µM 87% | [6]; [8] 88% | [6]; at 50.0 µM 97.1%
inactive: [1]; [7] -5% | [1]; [8] 38% | [2]; [7] -29% | [3]; [7] 12% | [4]; [7] -25% | [4]; [8] 35% | [5]; [7] -28% | [6]; [7] 4%

CC(/C(=N/NC(=O)C(N)=O)c1c(Cl)ccc(Cl)c1O)C1(O)C(=O)Nc2ccccc21 (stereo not given)
active: [6]; at 50.0 µM 86.5%
inactive: [1]; [7] 9% | [1]; [8] 53% | [1]; at 50.0 µM 53.8% | [2]; [7] 2% | [2]; [8] 29% | [2]; at 50.0 µM 57.4% | [3]; [7] 9% | [3]; [8] 53% | [3]; at 50.0 µM 52.5% | [4]; [7] 14% | [4]; [8] 18% | [4]; at 50.0 µM 20.5% | [5]; [7] 4% | [5]; [8] 52% | [5]; at 50.0 µM 44% | [6]; [7] 9% | [6]; [8] 32%

O=C(CC1(O)C(=O)Nc2c(Cl)cc(Cl)cc21)c1ccc(Cl)cc1 (stereo not given)
active: [1]; [8] 87% | [1]; at 50.0 µM 85% | [2]; [8] 91% | [2]; at 50.0 µM 70.3% | [3]; [8] 98% | [3]; at 50.0 µM 81% | [4]; [8] 96% | [4]; at 50.0 µM 82.5% | [5]; [8] 93% | [5]; at 50.0 µM 71.5% | [6]; [8] 97% | [6]; at 50.0 µM 93.8%
inactive: [1]; [7] 0% | [2]; [7] -1% | [3]; [7] 3% | [4]; [7] -3% | [5]; [7] -3% | [6]; [7] -1%
